Measurements: publication PMC4552634, “A New Set of Chemical Starting Points with Plasmodium falciparum Transmission-Blocking Potential for Antimalarial Drug Discovery” (PLoS ONE, 2015)
The whole screen tested about 13,000 compounds, of which about 3,200 (25%) showed an effect of 50% or more. Some of the results follow.

system: P. falciparum stage V gametocytes; parameters: BacTiter-Glo ATP luminescence viability of purified stage V gametocytes in 384-well plates, per cent inhibition versus DMSO; settings: 48 h, 5 µM; inhibitor

Compared with `CCCCc1cc(NCc2ccncc2)nc(Nc2ccc(C)cc2)n1` [TCMDC-134000], `COc1ccc2c(NN=Cc3ccncc3)cc(C)nc2c1` [TCMDC-142038] is higher in “% Inhibition” value: -5.693% for the first, 85.05% for the second.

Going from `NC1CCCN(Cc2ccc(-c3cccc(-c4nc5ccc(F)cc5[nH]4)c3)cc2)C1` (stereo not drawn) [TCMDC-133840] to `NC1CCN(Cc2ccc(-c3cccc(-c4nc5ccc(F)cc5[nH]4)c3)cc2)C1` (stereo not drawn) [TCMDC-133838], the “% Inhibition” value falls from 68.96% to 61.76%.

Compared with `CC1CN(Cc2ccc(-c3ccc(-c4nc5cc(F)ccc5[nH]4)cc3)cc2)CC(C)O1.O=C(O)C(F)(F)F` (stereo not drawn) [TCMDC-133831], `O=C(O)C(F)(F)F.OC1CCCN(Cc2ccc(-c3ccc(-c4nc5cc(F)ccc5[nH]4)cc3)cc2)C1` (stereo not drawn) [TCMDC-133833] is higher in “% Inhibition” value: -15.75% for the first, -10.21% for the second.

First: CC(=O)N(C)C1CCN(Cc2ccc(-c3cccc(-c4nc5ccc(F)cc5[nH]4)c3)cc2)C1 (stereo not drawn) [TCMDC-133885]
Second: OC1CCCN(Cc2ccc(-c3cccc(-c4nc5ccc(F)cc5[nH]4)c3)cc2)C1 (stereo not drawn) [TCMDC-133815]
The “% Inhibition” value of the first is higher: 25.2% for the first, -14.67% for the second.

First: NC1CCCN(Cc2cccc(-c3ccc(-c4nc5ccc(F)cc5[nH]4)cc3)c2)C1 (stereo not drawn) [TCMDC-133855]
Second: NC1CCN(Cc2cccc(-c3ccc(-c4nc5ccc(F)cc5[nH]4)cc3)c2)C1 (stereo not drawn) [TCMDC-133853]
The “% Inhibition” value of the first is lower: 20.47% for the first, 40.4% for the second.

Going from `NC1CCN(Cc2ccc(-c3ccc(-c4nc5cc(F)ccc5[nH]4)cc3)cc2)C1` (stereo not drawn) [TCMDC-133872] to `FC(F)(F)c1ccc2[nH]c(-c3ccc(-c4cccc(CNCCN5CCNCC5)c4)cc3)nc2c1` [TCMDC-132864], the “% Inhibition” value rises from 102.5% to 103.8%.

First: O=C(Nc1ccc2c(c1)CCN2C1CCN(Cc2ccc(O)cc2)C1)c1ccco1 (stereo not drawn) [TCMDC-135066]
Second: COc1ccccc1N1CCN(CCCCNC(=O)c2ccc(NC(=O)c3ccc(OC(F)(F)F)cc3)cc2)CC1 [TCMDC-137780]
The “% Inhibition” value of the first is lower: -16.31% for the first, -5.009% for the second.

Going from `COC(=O)c1ccc(CC(C)NCC(O)c2cccc(C(F)(F)F)c2)cc1F` (stereo not drawn) [TCMDC-131519] to `CC(CN(C)C)C(=O)Nc1cccc(-c2ccc(-c3nc4ccc(C(F)(F)F)cc4[nH]3)cc2)c1` (stereo not drawn) [TCMDC-137112], the “% Inhibition” value falls from 6.156% to -57.5%.

Compared with `NC1=NC(c2ccccc2)(c2ccccc2)C(=O)N1Cc1ccccc1Br` [TCMDC-136813], `O=c1cc(NCc2ccccc2NCc2ccc(Cl)c(Cl)c2)[nH]c2ccccc12` [TCMDC-139499] is higher in “% Inhibition” value: -33.84% for the first, -0.9265% for the second.

First: COc1ccc2c(Nc3ccc(N4CCN(C)CC4)cc3)cc(C)nc2c1 [TCMDC-123914]
Second: COc1ccc2nc(C)cc(Nc3ccc(N4CCN(C)CC4)cc3)c2c1 [TCMDC-125813]
The “% Inhibition” value of the first is higher: 63.09% for the first, 1.536% for the second.

Compared with `COc1ccc2nc(C)cc(NN=Cc3cc(C)ccc3O)c2c1` [TCMDC-124232], `COc1ccc(C=NNc2cc(C)nc3ccc(OC)cc23)c(OC)c1` [TCMDC-123955] is higher in “% Inhibition” value: 86.79% for the first, 105.7% for the second.

Compared with `COc1ccc2nccc(NN=Cc3ccncc3)c2c1` [TCMDC-142033], `COc1ccc2c(NN=Cc3ccncc3)ccnc2c1` [TCMDC-142030] is lower in “% Inhibition” value: 25.13% for the first, -7.897% for the second.

First: COc1ccc2nc(C)cc(Nc3ccc(Cl)c(Cl)c3)c2c1 [TCMDC-124166]
Second: COc1ccc2nc(C)cc(NN=Cc3ccncc3)c2c1 [TCMDC-142017]
The “% Inhibition” value of the first is lower: 19.57% for the first, 88.79% for the second.

Compared with `O=C(NCc1ccc(Cl)c(Cl)c1)[C@H]1CNCCN1C(=O)c1ccccc1` [TCMDC-141240], `CC(=O)c1cccc(NC(=O)NC2CCN(CCCCCNC(=O)/C=C/c3ccc(Cl)c(Cl)c3)CC2)c1` [TCMDC-135716] is lower in “% Inhibition” value: 16.71% for the first, -43.54% for the second.

Going from `Cc1nc2ccc(NC(=O)Nc3ccnc4ccc(C(F)(F)F)cc34)cc2o1` [TCMDC-139534] to `Cn1nccc1C(=O)NCCNCc1ccc(-c2cccc(-c3nc4cc(C(F)(F)F)ccc4[nH]3)c2)cc1.O=C(O)C(F)(F)F` [TCMDC-133006], the “% Inhibition” value falls from -18.3% to -36.49%.

Compared with `CC(=O)Nc1ncc(C(=O)Nc2cccc(-c3cccc(-c4nc5ccc(F)cc5[nH]4)c3)c2)s1` [TCMDC-136914], `O=C(O)C(F)(F)F.O=C1CCCN1CCCNCc1cccc(-c2cccc(-c3nc4cc(C(F)(F)F)ccc4[nH]3)c2)c1` [TCMDC-132754] is lower in “% Inhibition” value: -0.106% for the first, -20.15% for the second.

First: COc1ccc2c(NN=Cc3cccnc3)cc(C)nc2c1 [TCMDC-142037]
Second: CCOc1ccc2nc(C)cc(NN=Cc3cccnc3)c2c1 [TCMDC-142047]
The “% Inhibition” value of the first is higher: 80.26% for the first, 3.839% for the second.

Compared with `COc1ccc2c(NN=Cc3cccnc3)ccnc2c1` [TCMDC-142029], `COc1ccc2nc(C)cc(NN=Cc3ccccc3)c2c1` [TCMDC-123830] is higher in “% Inhibition” value: 1.197% for the first, 2.081% for the second.

First: COc1ccc2nc(-c3ccccc3)cc(NN=Cc3ccncc3)c2c1 [TCMDC-142041]
Second: COc1ccc(-c2csc3ncnc(Cl)c23)cc1 [TCMDC-123805]
The “% Inhibition” value of the first is lower: -9.454% for the first, 65.98% for the second.

Compared with `Cc1cc(-c2nc3ccc(N4CCN(C)CC4)cc3[nH]2)nn1Cc1cc(Cl)ccc1OCC(C)C` [TCMDC-136722], `Cc1cnc2ccc(NS(=O)(=O)c3sc4ccc(Cl)cc4c3C)cc2c1N1CCNCC1` [TCMDC-139547] is lower in “% Inhibition” value: 42.92% for the first, 29.85% for the second.

Compared with `COc1ccc(-c2csc3ncnc(Cl)c23)cc1OC` [TCMDC-125316], `Clc1ccc(-c2csc3ncnc(Cl)c23)cc1` [TCMDC-123811] is higher in “% Inhibition” value: 38.88% for the first, 48.01% for the second.

Compared with `Cc1c(S(=O)(=O)Nc2ccc3nccc(N4CCN[C@H](C)C4)c3c2)sc2ccc(Cl)cc12` [TCMDC-139483], `COc1cc2c(cc1N(C(C)C)S(=O)(=O)c1sc3ccc(Cl)cc3c1C)CCNCC2` [TCMDC-141465] is higher in “% Inhibition” value: -5.538% for the first, 91.42% for the second.

Compared with `Oc1ccccc1CCNCC1CCc2ccccc2C1` (stereo not drawn) [TCMDC-138024], `O=C(NC1CCCC1)c1cc2c(=O)n3ccccc3nc2nc1NCCc1ccccc1` [TCMDC-125350] is higher in “% Inhibition” value: -11.67% for the first, 42.55% for the second.

Going from `FC(F)(F)c1ccc2nc(-c3cccc(-c4cccc(CNCCN5CCNCC5)c4)c3)[nH]c2c1` [TCMDC-132871] to `FC(F)(F)c1ccc2[nH]c(-c3cccc(-c4ccc(CNCCN5CCNCC5)cc4)c3)nc2c1` [TCMDC-132872], the “% Inhibition” value rises from 79.56% to 109.9%.

Going from `O=C(NCCN1CCCC1)c1ccc(-c2ccc(-c3nc4cc(C(F)(F)F)ccc4[nH]3)s2)cc1` [TCMDC-132315] to `FC(F)(F)c1ccc2[nH]c(-c3ccc(-c4ccc(CNCCN5CCNCC5)cc4)s3)nc2c1` [TCMDC-132862], the “% Inhibition” value rises from 12.27% to 105.5%.

Compared with `Cn1nccc1C(=O)NCCNCc1cccc(-c2ccc(-c3nc4cc(C(F)(F)F)ccc4[nH]3)cc2)c1.O=C(O)C(F)(F)F` [TCMDC-133014], `O=C1CCCN1CCCNCc1cccc(-c2ccc(-c3nc4ccc(C(F)(F)F)cc4[nH]3)cc2)c1` [TCMDC-132761] is lower in “% Inhibition” value: -13.72% for the first, -39.05% for the second.

First: O=C1CCCN1CCCNCc1ccc(-c2cccc(-c3nc4ccc(C(F)(F)F)cc4[nH]3)c2)cc1 [TCMDC-132752]
Second: O=C(O)C(F)(F)F.O=C1CCCN1CCCNCc1ccc(-c2ccc(-c3nc4cc(C(F)(F)F)ccc4[nH]3)s2)cc1 [TCMDC-132764]
The “% Inhibition” value of the first is higher: -22.52% for the first, -35.61% for the second.
